Test results: PubChem BioAssay AID485317 (Broad Institute, 2010)
The campaign covered roughly 290,000 compounds. About 11,000 (3.8%) were called active.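 Rule for the calls: active = mean replicate inhibition above about 79%, with every replicate also reaching it (limit read from the data); inconclusive = only one of the two criteria met; inactive = mean below limit and not every replicate reaching it.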 The sample as a whole holds a higher share of actives than the screen did.

What follows are compounds tested against FAD-linked sulfhydryl oxidase ALR (Homo sapiens) (UniProt P55789) (assay: inhibitors of human ALR sulfhydryl oxidase, primary screen, biochemical, H2O2 detection, HRP-luminol luminescence, single point (AID 485317)). Conditions: purified ALR, DTT oxidation, hits give high values, concentration not given here.
Chain of FAD-linked sulfhydryl oxidase ALR (Homo sapiens) (P55789 whole entry, looked up): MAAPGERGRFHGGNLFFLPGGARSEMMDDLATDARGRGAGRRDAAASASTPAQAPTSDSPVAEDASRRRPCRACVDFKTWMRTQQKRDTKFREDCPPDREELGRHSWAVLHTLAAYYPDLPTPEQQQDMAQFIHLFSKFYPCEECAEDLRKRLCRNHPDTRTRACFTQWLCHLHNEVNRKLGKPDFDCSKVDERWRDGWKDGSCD

inhibition, active:
O=C(Nc1ccccc1Cl)/C(Cl)=C(\Cl)S(=O)c1ccccc1 (centres undefined) 97.6%
CCOC(=O)N1CCN(C(=O)c2ccc3c(c2)N(Cc2ccc(C)cc2)CCS3)CC1 93.4%
O=C(CSc1nc(-c2ccccc2)cs1)Nc1cccc([N+](=O)[O-])c1 98%
O=C(Nc1ccn(Cc2ccccc2)n1)c1n[nH]c([N+](=O)[O-])c1Cl 93.5%
CCN(CC)CCn1c2c(c(SCC(=O)Nc3nc4ccccc4s3)nc1=O)CCCC2 98.7%
CC(=O)c1ccc(NC(=O)CSC(=S)N2CCCC2)cc1 92.8%
O=C(Cc1ccccc1)Nc1ccc(C(=O)Nc2ccccc2C(=O)O)cc1 87.1%
COc1cc(/C=C/C(=O)OCC(=O)NCCCc2ccccc2)ccc1O 92.7%
COc1ccc(-c2nc(CS(=O)CC(=O)NCc3ccccc3)c(C)o2)cc1OC (centres undefined) 98.9%
Cc1cc(OC(C)C(=O)Nc2ccc(S(=O)(=O)Nc3onc(C)c3C)cc2)cc(C)c1Cl (centres undefined) 97.6%
Cc1ccc(Nc2c(F)c(F)c(F)c(F)c2C(=O)O)c(C)c1 98.2%
O=S1(=O)CC/C(=N\Nc2ccc(F)cc2)c2ccsc21 98.3%

inhibition, inactive:
O=C(Nc1ccc(NC(=O)c2ccccc2F)cc1)c1ccccc1F -9.75%
CC1CCCN(C(=O)c2cc(-c3ccco3)nc3ccccc23)C1 (centres undefined) 6.96%
Cc1cc(C(=O)CC#N)c(C)n1-c1c(C)n(C)n(-c2ccccc2)c1=O 14.7%
CCN(CC)CCNC(=O)c1ccc(NC(=O)c2cc(-c3ccncc3)nc3ccccc23)cc1 -5.03%
O=C(CSc1nc2[nH]ncc2c(=O)[nH]1)Nc1ccc(F)cc1 -2.71%
Cc1c(C(=O)N2CCCc3ccccc32)oc2ccccc12 1.77%
Cc1ccc(S(=O)(=O)N2CCN(C(=O)COC(=O)CNC(=O)c3ccc(C(C)(C)C)cc3)CC2)c(C)c1 -8.74%
CC(C)(C)OC(=O)C[C@@H]1C/C=C\C[C@H](CC(=O)N[C@@H](CO)Cc2ccccc2)C(=O)N[C@H](Cc2ccccc2)COC1=O -0.505%
COc1ccc(NC(=O)C2CCCN(S(=O)(=O)c3cccc4cccnc34)C2)cc1OC (centres undefined) -28.5%
C#CCNC(=O)[C@H](Cc1ccc(C(=O)c2ccccc2)cc1)NC(=O)OC(C)(C)C -2.67%
O=C(CC(O)(C(F)(F)F)C(F)(F)F)Nc1ccc(Cl)c(Cl)c1 31.6%
O=C(OCC(=O)N1CCCCC1)c1ccc(OC(F)(F)F)cc1 -5.55%
Cc1ccc(NC(=O)C(c2ccccc2)N2CCN(C(=O)c3ccco3)CC2)cc1 (centres undefined) -2.06%
CCOC(=O)c1c(NC(=S)Nc2ccccc2C)sc2c1CCC2 -0.578%
COc1ccc(CC(=O)NC(C)CCc2ccccc2)cc1 (centres undefined) -14.5%
CCCCNC(=O)Cn1nc(C)c(S(=O)(=O)N2CCOCC2)c1C 3.23%
COc1ccc(C(=O)c2c3ccc([N+](=O)[O-])cc3[n+]([O-])n2CCCN)cc1 -50.8%
O=C(Cn1nnc(-c2ccccc2)n1)NC(=O)NC1CCCC1 -9.99%
COc1ccc(S(=O)(=O)N2CCN(CC(=O)N3CCOCC3)CC2)cc1OC -0.297%
O=C(O)CCC(=O)N(Cc1ccccc1)Cc1ccccc1 -2.42%
O=C(CSc1ccccn1)N1CCN(S(=O)(=O)c2ccc(Cl)cc2)CC1 -0.731%
CN(C)C(=O)N=NC(=O)N(C)C -21.7%
CN(CC(=O)Nc1ccccc1Cl)C(=O)c1ccccc1SCC(=O)N1CCCC1 -3.42%
Cc1c(NC(=O)CSc2nnc(-c3cccnc3)n2N)c(=O)n(-c2ccccc2)n1C 1.09%
CC1CCCCC1NC(=O)COc1ccc(C#N)cc1 (centres undefined) 0.208%
CCSC1=NCCN1S(=O)(=O)c1ccc(F)cc1 -3.09%
C=CCn1c(CNC(=O)c2ccco2)nnc1SCC(=O)c1ccc(OC)cc1 29.4%
CC(=O)Nc1ccc(-c2nc3ccccc3o2)cc1 -1.09%
CN(C(=O)c1cccc(NC(=O)Cc2ccc([N+](=O)[O-])cc2)c1)C1CCC1 -1.83%
Cc1c(O)c(C)c2c(c1O)C(=O)C[C@@H](c1ccccc1)O2 2.46%
CCOc1ccc(NC(=O)c2ccc(NC(=O)COC(=O)c3ccc(NC(=O)CC#N)cc3)cc2)cc1 1.83%
C=CC[C@@H](CC(=O)N[C@@H](CO)Cc1ccccc1)C(=O)NCCOC(=O)[C@@H](CC=C)CC(=O)OC(C)(C)C 0.56%
O=C(COC(=O)c1ccc(F)cc1)Nc1ccc2c(c1)OCO2 -9.08%
COc1ccc(NC(=O)CSc2nc3ccccc3c(=O)n2C)cc1 -13.7%
O=C(N/N=C/c1ccc2c(c1)OCO2)c1ccc(Cn2cc([N+](=O)[O-])cn2)o1 29.3%
COc1cc(C=NNC(=O)c2cccnc2)ccc1OC(=O)c1ccccc1F 20.1%
CCOC(=O)N1CCN(Cc2nc3c(c(=O)n(C)c(=O)n3C)n2Cc2ccccc2)CC1 -3.2%
CCCC(CNC(=O)COC(=O)C1=NNC(=O)CC1)c1ccc(Cl)cc1Cl (centres undefined) 0.0724%
CSCCC(NC(=O)COc1ccccc1)C(=O)N(C)CC(=O)Nc1ccc(C)cc1 (centres undefined) -1.79%
CC(=O)NC12CC3CC(C1)CC(C(=O)N1CCN(C(=O)c4ccco4)CC1)(C3)C2 -2.95%
COC(=O)c1ccc(/C=C/c2c(-c3ccc(OC)cc3)sc3ccccc23)cc1 2.88%
S=C(Nc1ccc(Br)cc1)NC1CCN(Cc2ccccc2)CC1 17%
CCOC(=O)Cc1ncccc1C(=O)Nc1ccc(OC)cc1 10.7%
CC(C)CN(C(=O)c1ccc2c(c1)OCO2)C1CCS(=O)(=O)C1 (centres undefined) 3.07%
O=C1c2ccccc2C(=O)N1CCC#Cc1ccc2cc(C3(O)CCCCC3)oc(=O)c2c1 -19.8%
COc1cc(/C=C/C(=O)Nc2ccc(OC)c(S(=O)(=O)N3CCOCC3)c2)ccc1OCC#N -4.4%
CCN(C(=O)CSc1ncnc2sccc12)c1c(N)n(Cc2ccccc2)c(=O)[nH]c1=O -0.954%
